We go through 33 compounds from PubChem BioAssay (Tox21).

Experiment [1] can be described thus: qHTS assay to identify small molecule agonists of the RXR signaling pathway - cell viability counter screen (AID 1159529).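 For activity change, negative = cytotoxicity: HEK 293T cells carrying an RXR-alpha UAS beta-lactamase reporter; series mostly up to about 77 µM.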 Note: nearly all actives have a fitted effect of over 50% in size. Note: potency is the fitted concentration of half-maximal effect. The method, boiled down:
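Tox21 10K compounds were tested for cytotoxicity against GeneBLAzer RXR-alpha HEK 293T cells grown in 2% charcoal-stripped FBS. Exposure lasted 16 hr at 37 C, 5% CO2; viability read by CellTiter-Glo luminescence.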
On the technique in general: In qHTS, concentration-response curves come from the screen itself.

Experiment [2] in a line: qHTS assay to identify small molecule antagonists of the retinoid acid receptor (RAR) signaling pathway - cell viability counter screen (AID 1159551). Note: nearly all actives have a fitted effect of over 35% in size. The method, boiled down:
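Cytotoxicity counter screen: ATP content quantified by CellTiter-Glo luminescence in C3RL4 cells treated 6 hr at 37 C with compound and retinol (1 uM final). Cells plated at 1,000/well and cultured overnight before dosing.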

The nature of experiment [3]: qHTS assay to identify small molecule antagonists of the retinoic acid receptor (RAR) signaling pathway (AID 1159552; note: nearly all actives have a fitted effect of over 50% in size). The gist of the method: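 Overnight-plated C3RL4 reporter cells get compound, then retinol to 1 uM final; plates sit 6 hr at 37 C, 5% CO2. A luciferase reagent is added and light output recorded after 30 min at room temperature.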
Experiment [4] is described as follows: qHTS assay to identify small molecule agonists of the retinoic acid receptor (RAR) signaling pathway (AID 1159553). Note: potency is the fitted concentration of half-maximal effect. The gist of the method: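 Luminescence was measured 30 min after luciferase reagent addition at room temperature. Before that, C3RL4 reporter cells (1,000 per well, plated overnight) were treated with compound for 6 hr at 37 C and 5% CO2.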
A short description of experiment [5]: qHTS assay to identify small molecule antagonists of the estrogen related receptor (ERR) signaling pathway from Tox21 library - cell viability counter screen (AID 1224834). Note: nearly all actives have a fitted effect of over 30% in size. The method, boiled down:
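CellTiter-Fluor fluorescence, read after 30 min at 37 C, measures viability of ERR cells. Cells plated at 2,000/well and incubated 6 h before pin-tool compound addition, then exposed 17.5 hours at 37 C.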

Experiment [6] is described as follows: qHTS assay to identify small molecule antagonists of the estrogen related receptor (ERR) signaling pathway (AID 1224819; note: series mostly up to about 46 µM; nearly all actives have a fitted effect of over 50% in size). The gist of the method:
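LOPAC library screened for antagonism as reduced One-Glo luminescence in ERR reporter cells (2,000/well). Compounds were added after 6 h pre-incubation and left 18 h at 37C; reading followed a 30 min room-temperature reagent step.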

Experiment [7] can be described thus: qHTS assay to identify small molecule agonists of the estrogen related receptor (ERR) signaling pathway (AID 1224820). The method, boiled down:
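After 6 h plating (2,000 cells/well) and 18 h compound treatment at 37 C, ERR cells were lysed with One-Glo and luminescence read after 30 min at room temperature.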

Experiment [8] deals with estrogen-related receptor alpha (ERRalpha) with PGC-1alpha coactivator, human. The experiment can be described thus: qHTS assay to identify small molecule antagonists of the estrogen related receptor signaling pathway with the pleiotropic PPARgamma coactivator (PGC) (AID 1224821; calls by dose curve;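 note: series mostly up to about 46 µM; lower luminescence signal means antagonism of PGC/ERR signalling; nearly all actives have a fitted effect of over 50% in size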). The method, boiled down: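 Luminescence from One-Glo luciferase reagent (30 min, room temperature) measured after 18 h compound treatment at 37 °C. Cells carry the PGC/ERR reporter and were seeded 6 h prior to dosing.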

Experiment [9] can be described thus: qHTS assay to identify small molecule antagonists of the estrogen related receptor signaling pathway with the pleiotropic PPARgamma coactivator (PGC) cell viability counter screen (AID 1224822; note: series mostly up to about 46 µM). The gist of the method: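 Viability counter-screen read by fluorescence intensity after 30 min with CellTiter-Fluor at 37 C; PGC/ERR reporter cells were exposed to compounds for 17.5 h at 37 C following a 6 h preincubation.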

The nature of experiment [10]: qHTS assay to identify small molecule agonists of the estrogen related receptor signaling pathway with the pleiotropic PPARgamma coactivator (PGC) (AID 1224823). The method, boiled down:
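Luminescence from One-Glo reagent (30 min, room temperature) was read after 18 h compound treatment at 37 C of PGC/ERR cells plated 6 h beforehand; compounds delivered in DMSO by pin tool.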

Records with an inconclusive call do not appear. Values without a mark were called inactive. Calls of active or inactive are those of the source. Unless noted, calls come from the whole dose curve; as a rule, active = well fitted curve in the direction sought with a large enough effect in the repeat runs; inconclusive = weak or mixed curves; inactive = no such curve, though single readings can be large; an effect the other way counts as inactive or inconclusive.
% is set by controls: 0 for no effect and ±100 for the full control effect.

Regarding `O=C(NS(=O)(=O)/C=C/c1cccs1)c1ccc(F)cc1Br`, the Potency entry in experiment [1], in [2], in experiment [3], in [4] and in experiment [5] was “inactive” throughout.

As to `CC(C)(C)C1CCCCC1O` (stereo unspecified), the Potency result in experiment [1], in experiment [2], in experiment [3], in experiment [4] and in experiment [5] was “inactive” throughout.

`Nc1nc(CC(=O)O)cs1`: in experiment [1], the Potency is 21.9 µM (active). The Potency result in experiment [2] and in [3] was “inactive” each time.

Take `NC(N)=N/N=C/c1c(Cl)cccc1Cl`: the Potency entry in [1], in experiment [2], in [3] and in [4] was “inactive” in each case. For the same compound, the compound was called inactive in experiment [6], in [7], in experiment [8], in [9] and in experiment [10].

With `CC1CCc2cc(F)cc3c(=O)c(C(=O)O)cn1c23` (stereo unspecified), the Potency result in [1], in experiment [2], in experiment [3], in experiment [4] and in experiment [5] was “inactive” throughout.

For `CC(=O)N(O)CCCCCNC(=O)CCC(=O)N(O)CCCCCNC(=O)CCC(=O)N(O)CCCCCN`, the Potency entry in experiment [1], in experiment [2], in [3] and in [4] was “inactive” each time.

As to `CC(C(=O)O)c1ccc(C(=O)c2ccccc2)s1` (stereo unspecified), the Potency entry in experiment [1], in experiment [2], in experiment [3] and in [5] was “inactive” throughout. In addition, the Potency in [4] is 8.41 µM (active).

Consider `c1ccc(OCc2ccc(CCCN3CCOCC3)cc2)cc1`, for which the Potency entry in [1], in [2] and in [3] was “inactive” in each case. Further, the Potency in experiment [4] was 13.3 µM (active).

As to `O=C(C(=O)c1ccc(Br)cc1)c1ccc(Br)cc1`, the activity change, negative = cytotoxicity in experiment [1] is 5.23% [at 15.8 µM]; in [2] it was 1.34% [at 19 µM]. For the same compound, in experiment [3], the activity, negative = inhibition was 45.5% [at 19 µM]. The Potency entry in [4] was “inactive”. Moreover, the viability change, negative = cytotoxic in [5] is -1.64% [at 19 µM].

On to `NC(=S)N/N=C/c1cccnc1`, for which the Potency entry in experiment [1], in [2], in experiment [3], in [4] and in [5] was “inactive” throughout.

For `Nc1nc(N)c2nc(CNc3ccc(C(=O)N[C@@H](CCC(=O)O)C(=O)O)cc3)cnc2n1`, the Potency result in experiment [1], in [2], in experiment [3], in [4] and in [5] was “inactive” in each case.

`O=C(O)c1cn(C2CC2)c2cc(Cl)c(F)cc2c1=O`: the Potency result in experiment [1], in [2], in [3], in [4] and in experiment [5] was “inactive” each time.

For `CCCCCOC(=O)COc1cc(N2C(=O)C3=C(CCCC3)C2=O)c(F)cc1Cl`, the Potency entry in experiment [1], in experiment [2], in [3], in experiment [4] and in experiment [5] was “inactive” in each case.

Regarding `Nc1cnn([C@@H]2O[C@H](CO)[C@@H](O)[C@H]2O)c(=O)n1`, the Potency result in experiment [1], in [2], in experiment [3] and in experiment [4] was “inactive” each time.

`CCOc1ccc2[nH]cc(C(=O)NCc3ccccc3)c(=O)c2n1`: the Potency entry in experiment [1], in experiment [2], in [3] and in experiment [4] was “inactive” in each case.

With `CC(=O)/C=C/C1C(C)=CCCC1(C)C` (stereo unspecified), the Potency result in experiment [1], in experiment [2], in experiment [3], in experiment [4] and in experiment [5] was “inactive” throughout.

Turning to `NC1CCN(c2nc3c(cc2F)c(=O)c(C(=O)O)cn3-c2ccc(F)cc2F)C1` (stereo unspecified), the Potency result in experiment [1], in experiment [2], in experiment [3], in [4] and in experiment [5] was “inactive” throughout.

Take `FC(F)(F)C(F)(F)C(F)(F)C(F)(F)C(F)(F)C(F)(F)CCI`: the Potency result in [1], in experiment [2], in experiment [3], in experiment [4] and in experiment [5] was “inactive” throughout.

For the compound `O=C(O)c1cccc(N(Cc2cccnc2)c2ccc(OC(F)F)c(OC(F)F)c2)c1`, the Potency result in experiment [1], in experiment [2], in experiment [3] and in [4] was “inactive” throughout.

As to `CC(=O)Nc1ccc(/C=N/NC(N)=S)cc1`, the Potency entry in experiment [1], in experiment [2], in [3], in experiment [4] and in experiment [5] was “inactive” in each case.

For `CC(O)C1CCCCC1` (stereo unspecified), the Potency result in experiment [1], in experiment [2], in experiment [3], in [4] and in experiment [5] was “inactive” each time.

Consider `CCCCOc1cc(C(=O)OCCN(CC)CC)ccc1N`, for which the Potency entry in experiment [1], in experiment [2], in experiment [3], in [4] and in experiment [5] was “inactive” each time.

`CC(=O)c1ccc2c(c1)[C@H](NC(=O)c1ccc(F)cc1)[C@@H](O)C(C)(C)O2`: the Potency result in [1], in experiment [2], in [3] and in experiment [4] was “inactive” each time.

For the compound `Oc1ccc2c(c1)OCO2`, the Potency entry in [1], in experiment [2], in experiment [3], in [4] and in experiment [5] was “inactive” throughout.

Take `Cc1ccc(C)o1`: the Potency entry in [1], in [2], in [3], in experiment [4] and in [5] was “inactive” each time.

On to `CCCCCCCCCCCCCCC1CO1` (stereo unspecified), for which the Potency entry in experiment [1], in experiment [2], in experiment [3], in [4] and in experiment [5] was “inactive” each time.

As for `NCCCN(CCO)CCO`, the Potency result in experiment [1], in experiment [2], in [3], in [4] and in [5] was “inactive” in each case.

With `COCCCCCCCCOCCC[Si](C)(O[Si](C)(C)C)O[Si](C)(C)C`, the Potency result in experiment [1] and in [2] was “inactive” each time.

As for `OCC1CC2CC1C1CCC(CO)C21` (stereo unspecified), the Potency result in [1], in experiment [2], in [3], in experiment [4] and in experiment [5] was “inactive” each time.

As for `O=C1Nc2cc(Cl)ccc2Oc2ccccc21`, the Potency result in [1], in experiment [2], in [3], in [4] and in experiment [5] was “inactive” in each case.

With `O=C1[C@H](CC[C@H](O)c2ccc(F)cc2)[C@@H](c2ccc(O)cc2)N1c1ccc(F)cc1`, the Potency entry in experiment [1], in [2] and in [3] was “inactive” each time.

With `CCCCCCCCCCCCCCCC(=O)OC/C=C(C)/C=C/C=C(C)/C=C/C1=C(C)CCCC1(C)C`, the Potency result in [1], in experiment [2], in [3], in experiment [4] and in experiment [5] was “inactive” in each case.

For `C=C(C)C(=O)OCCN(C)C`, the Potency entry in experiment [1], in experiment [2], in [3], in experiment [4] and in experiment [5] was “inactive” each time.
